# Most compounds without a hit are left out; they make up all but 3.5% or so of the library.
# GPR151 ag = human GPR151 activation | 650,000 compounds, 1% hits | AID 1508602 | activation, % at 11.2 µM | PathHunter beta-arrestin GPR151 cells, luminescence; in the data active = activation above about 4.9%
# FBW7 act = human FBW7 E3 ligase activation, primary screen; 650,000 compounds, 0.13% hits; AID 1259310; Q969H0; normalized activity (activation), % at 26.1 µM; AlphaScreen FBW7–phospho-cyclin E peptide binding, activator screen; in the data active = normalized activity above about 1.9%;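 note: purified mutant Fbw7 with reduced substrate affinity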
# MITF inh = inhibitors of human MITF; O75030; AlphaScreen MITF homodimerization, bead proximity signal; inhibition, % at 2.6 µM; 650,000 compounds, 0.91% hits; AID 1259374; in the data active = inhibition above about 50%
# TEAD-YAP block = TEAD-YAP interaction inhibition. HEK-TIYL cells, TEAD-Gal4/YAP UAS-luciferase luminescence. inhibition, % at 9.12 µM. 640,000 compounds, 1.4% hits. AID 1259422; in the data active = inhibition above about 32%
# A number is an active result; - = inactive.
SMILES,GPR151 ag,FBW7 act,MITF inh,TEAD-YAP block
CCC(=O)Nc1ccc(C2=Nn3c(COc4ccc(OC)cc4)nnc3SC2)cc1,-,-,-,48
COc1ccccc1OCC(=O)Nc1ccccc1C(=O)O,-,-,-,-
Cc1ccc(-c2cccc3cnc(Nc4cccc(C(=O)N5CCN(C)CC5)c4)nc23)cn1,-,-,-,33
N=C(N)c1ccc(N)cc1,-,-,-,-
COCCCNC(=O)Cn1cc(/C=C(\C#N)C(=O)NCc2ccccc2)c2ccccc21,-,-,-,-
COCCOC(=O)c1ccc(NC(=O)c2ccc(Cl)cc2Cl)cc1,-,-,-,-
Nc1ccc2oc(-c3cc(Cl)ccc3Cl)nc2c1,-,-,-,-
O=C(c1cccnc1)N1CCN(S(=O)(=O)c2ccccc2[N+](=O)[O-])CC1,-,-,-,-
Cc1ccc(CN2CCNC(=O)C2CC(=O)NCc2ccccc2C)cc1 (stereo not given),-,-,-,-
COc1ccc(NC(=O)CNS(=O)(=O)c2cccc3nonc23)cc1Cl,-,-,-,-
Cc1ccc(N2C(=O)c3cccc4c(N)ccc(c34)C2=O)c2cccnc12,-,-,-,63
Cc1ccc(-n2nnnc2CN2CCN(C(=O)Nc3cccc(C)c3)CC2)cc1,-,-,-,-
CCN(CC)c1ncnc2c1cnn2-c1cccc(C)c1,-,-,-,60
O=C(NCc1ccccc1)c1c(Cl)nc(Cl)c(Cl)c1Cl,-,-,-,46.8
CC(=O)Nc1ccc(/C=c2\sc3nc4ccccc4n3c2=O)cc1,-,-,-,57
Cc1ccccc1CN1CCN(Cc2cccc3ccccc23)CC1,-,-,79,-
CCOc1ccc(Nc2nc(-c3c(C)nc4sccn34)cs2)cc1,-,-,-,60.9
Cc1ccc(/C=N/NC(=O)c2cc(C(C)C)[nH]n2)cc1,-,-,-,36
C=C(C)CN1C(=O)NC(CC)(C2CCN(Cc3ccccc3C)CC2)C1=O (stereo not given),-,-,-,-
Cc1ccc2c3c(ccc2n1)NC1=C(C(=O)CC(C)(C)C1)C3c1ccc(Cl)cc1Cl (stereo not given),-,-,-,-
C[C@@H](Cn1nc(-c2cccs2)oc1=O)NC(=O)C1CCCC1,-,-,-,-
CCOC(=O)c1c(C)[nH]c2ccc(Oc3nc(OC)cc(OC)n3)cc12,-,-,-,41
O=c1ccn(C2CC(O)C(CO)O2)c(=O)[nH]1 (stereo not given),-,-,-,-
CC1Cc2cc(-c3csc(NC(=O)Cc4cccs4)n3)ccc2N1S(C)(=O)=O (stereo not given),-,-,-,57.1
COC(=O)c1ccccc1OCCOCCOc1cccc2cccnc12,-,-,-,-
SMILES,GPR151 ag,FBW7 act,MITF inh,TEAD-YAP block
CC1=C/C(=C\c2c(O)n(Cc3ccco3)c(=S)[nH]c2=O)C(C)=N1,-,-,84,-
CC[C@H](C)[C@H](NC(=O)c1ccc(Cl)cc1)C(=O)N(CC(N)=O)C(C)C,-,-,-,-
COc1ccccc1C1/C(=C(/O)c2ccc(C)cc2)C(=O)C(=O)N1CCC(=O)O (stereo not given),-,-,-,-
O=C(O)CNC(=O)c1cc2c3c(c1)C1C=CCC1C(c1ccc(F)cc1)N3CC1CC=CC21 (stereo not given),-,-,73,-
COC(=O)c1ccc2c(c1)C1C=CCC1[C@@H](c1ccc(C(=O)O)cc1)N2 (stereo not given in full),-,-,65.6,-
Cc1ccc(NC(=O)CSC2=NC(=O)C(c3ccccc3)C(=O)N2)cc1 (stereo not given),-,-,-,-
COc1ccccc1C(=O)N/N=C/c1ccc([N+](=O)[O-])s1,-,-,-,49
OCCCn1c(-c2ccc(F)cc2)csc1=Nc1ccc(F)cc1,-,-,-,-
N#CC1=C(N)Oc2c(ccc3cccnc23)C1c1cccc([N+](=O)[O-])c1 (stereo not given),-,-,-,49
CCOc1ccc(-c2nc(-c3ccccn3)no2)cc1,-,-,-,98
COc1ccc(-c2nc3c(=O)n(C)c(=O)nc-3n(C)n2)cc1,-,-,-,98.0
Cc1ccc(Cl)cc1NC(=O)c1ccc(N2CC3CC(C2)c2cccc(=O)n2C3)c([N+](=O)[O-])c1 (stereo not given),-,-,-,-
Cc1nc2ncccc2c(=O)n1-c1ccc(NC(=O)c2ccccc2)cc1,-,-,-,-
Oc1cccc(Nc2nc(-c3cccnc3)cs2)c1,-,-,-,44.8
CC(C)CNC(CC(=O)Nc1ccc(Cl)c(Cl)c1)C(=O)O (stereo not given),-,-,-,-
COc1ccc(Cn2c(C)cn3c4c(=O)n(CC(N)=O)c(=O)n(C)c4nc23)cc1,-,-,-,-
COc1cc(NS(=O)(=O)c2ccc(OC)c(OC)c2)c(OC)cc1Cl,-,-,-,48
O=C(NC1(c2ccccc2)CC1)N1CCN(c2ccc(F)cc2)CC1,-,-,-,-
O=C(Cn1c2c(c3ccccc31)CCC2)NC1=NCCS1,-,-,-,77
Clc1ccc(OCc2nc(-c3cccnc3)no2)c(Br)c1,-,-,-,-

# Screens from PubChem BioAssay.
